Data on eight compounds can be found in the supplement of paper PMC13380429.

The subject of this test is Vero E6 infected with SARS-CoV-2. Put plainly: inhibition of SARS-CoV-2 cytopathic effect; higher = more antiviral protection, active = above 15. The conditions noted are these: 48 h. In general terms: Damage to the host cells serves as the signal in cytopathic effect assays.

Values without a mark were called inactive.

Turning to `CN1C2CCC1CC(OC(c1ccccc1)c1ccc(Cl)cc1)C2` (stereo not given), the “inhibition of SARS-CoV-2 cytopathic effect” value (from here on “inhibition”) runs as follows: (1 nM) 5.63%; (8.33 nM) 6.26%; (100 nM) -1.76%; (833.33 nM) -2.87%; (10000 nM) 17.4% (active).
With `CC(N)Cc1ccc(O)cc1` (stereo not given) [hydroxyamphetamine], the “inhibition” value reads like this: (1 nM) 1.55%; (8.33 nM) -1.8%; (100 nM) 2.28%; (833.33 nM) 0.63%; (10000 nM) 1.86%.
For `CN(C(=O)c1c(O)c2ccccc2n(C)c1=O)c1ccccc1` [roquinimex], the “inhibition” value is, setting by setting: (1 nM) -4.01%; (8.33 nM) 0.29%; (100 nM) 2.85%; (833.33 nM) -0.21%; (10000 nM) 0%.
Taken in the same sequence, the figures for `COc1ccc(S(=O)(=O)N2CCCN(S(=O)(=O)c3ccc(OC)c(OC)c3)CC2)cc1OC` were -2.26%, -1.47%, -0.96%, -5.53% and 6.2%.
Turning to `CC(C)[C@@H]1CC[C@@H](C)C[C@H]1O` [levomenthol], the “inhibition” value runs as follows: (1 nM) 0.46%; (8.33 nM) -1.68%; (100 nM) 1.02%; (833.33 nM) 0.09%; (10000 nM) -0.2%.
As for `CC1=C(/C=C/C(C)=C/C=C/C(C)=C/C=C/C=C(C)/C=C/C=C(C)/C=C/C2=C(C)CCCC2(C)C)C(C)(C)CCC1` [beta-carotene], the “inhibition” value reads like this: (1 nM) -0.41%; (8.33 nM) 1.55%; (100 nM) 1.56%; (833.33 nM) 1.85%; (10000 nM) -0.57%.
For `CC(C)c1cnn2c(NCc3ccccc3)cc(NCCCCCCN)nc12`, the “inhibition” value (1 nM) was 2.49%; the “inhibition” value (8.33 nM) was -1.33%; the “inhibition” value (100 nM) is -2.16%; the “inhibition” value (833.33 nM) was 1.83%; the “inhibition” value (10000 nM) was -12.8%.
Turning to `CCC(CC)CC1(C(=O)Nc2ccccc2SC(=O)C(C)C)CCCCC1` [dalcetrapib], the “inhibition” value runs as follows: (1 nM) -1.76%; (8.33 nM) -0.46%; (100 nM) -1.34%; (833.33 nM) -4.44%; (10000 nM) -2.5%.
